The sample as a whole holds a higher share of hits than the screen did.
Dicer inh: blocks human Dicer maturation of pre-miR-21 | z-score at 25 µM | cat-ELCCA pre-miR-21 Dicer processing, chemiluminescence; stronger effect = higher value | 6% of 47,000 active | AID 1347074 | Q9UPY3; in the data active = z-score above about 3, passing the limit was not always enough;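 note: higher signal means more uncleaved substrate so more Dicer inhibition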
Large screens that a line does not name were inactive; ! = not active in a repeat.

O=C1c2cccc3cccc(c23)C12OCCS2 (stereo not given)	none
CC(=O)N[C@H](CCc1ccccc1)C(=O)O	none
CCc1ccc(-c2cc(O)cc3sc(=O)oc23)cc1	none
CSc1cc(-c2ccc(Oc3ccccc3)cc2)nn1C(=O)Nc1ccccc1	none
CC1=C(C#N)C(c2cccc(F)c2)C2=C(CCCC2=O)N1 (stereo not given)	Dicer inh 4.7
COc1cc(C(F)(F)F)nc2cc(C(C)(C)C)nn12	none
Clc1ccc(CN2C3=NCCCN3c3ccccc32)cc1	none
Cn1c(=O)[nH]c(=O)c2c1ncn2CC(=O)NCc1ccco1	none
CN(Cc1ccccc1)C(=O)Nc1ccccc1	Dicer inh 3.71
Nc1nc2c(c(=O)[nH]1)C(c1ccc(OCc3ccccc3)cc1)CC(=O)N2 (stereo not given)	none
COc1ccc2c(c1)c(=O)oc1c(C)c3occ(-c4ccc(F)cc4)c3cc12	none
CC1SC(c2cccnc2)N(c2ccc(Cl)cc2)C1=O (stereo not given)	none
CC(C)(C)c1cc2nc(C(F)(F)F)cc(NNC(=O)Nc3ccccc3)n2n1	none
CCOC(=O)C(NC(=O)c1ccccc1Cl)(Nc1cccc(C)n1)C(F)(F)F (stereo not given)	none
CCOC(=O)c1sc(N2C(=O)c3oc4ccccc4c(=O)c3C2c2ccc(O)cc2)nc1C (stereo not given)	none
O=C(c1cnn2c1NC(c1ccc(Br)cc1)CC2C(F)(F)F)N1CCCCC1 (stereo not given)	Dicer inh 3.3
O=C(Oc1ccc2oc(=O)sc2c1)c1ccc(Br)cc1	none
C=CCc1ccccc1OCc1ccc(C(=O)O)cc1	none
Oc1ccc(Cl)cc1C1=NN2C(C1)c1ccccc1OC2c1cccnc1 (stereo not given)	none
COc1cc(OC)cc(-c2nc3n(n2)C(c2ccccc2)C2=C(CCCC2=O)N3)c1 (stereo not given)	none
N=C(N)SCc1ccc(F)cc1	none
O=C(Cn1nnc(-c2ccccc2Oc2ccc(Cl)cc2Cl)n1)NNC(=S)Nc1cc(Cl)cc(Cl)c1	Dicer inh 6.31
CCOC(=O)CSc1nc(N2CCOCC2)c2c(c1C#N)CC(C)(C)OC2	none
Cc1cc(C)nc(Nc2ncc(O)n2-c2ccc(C)c(C)c2)n1	Dicer inh 3.6
CCOc1cc(C2C(C(=O)OC(C)C)=C(C)NC3=C2C(=O)CC(c2ccccc2)C3)ccc1O (stereo not given)	Dicer inh 11
Cc1cc(C)cc(NC(=O)c2cc3n(n2)C(C(F)(F)F)CC(c2ccco2)N3)c1 (stereo not given)	none
CC1=C(C(=O)OC(C)C)C(c2ccccc2Br)CC(=O)N1 (stereo not given)	none
CSc1nc2cc(C)nn2c(-c2ccc(C(C)(C)C)cc2)c1C#N	none
COc1ccccc1Nc1n[nH]c(=S)s1	none
COc1ccc(Oc2coc3cc(OC(=O)c4ccc(Br)cc4)ccc3c2=O)cc1	Dicer inh 5.4
Fc1ccc(CN2C3=NCCCN3c3ccccc32)cc1	none
CCOC(=O)c1cc(OC(=O)c2ccco2)n(-c2ccccc2)n1	none
CCOc1ccc(C2C(C(=O)OC(C)C)=C(C)NC3=C2C(=O)CC(c2ccccc2)C3)cc1OC (stereo not given)	none
CC(C)(C)c1csc(-c2sccc2COc2ccc(Cl)cc2)n1	none
Clc1ccc(Oc2ncnc3sc4c(c23)CCCC4)cc1	none
CCCCc1nc2sc3c(N4CCOCC4)ncnc3c2c2c1COC(C)(C)C2	none
Cc1ccc(C(=O)C2=NNCC2c2c3ccccc3cc3ccccc23)cc1 (stereo not given)	none
CCOC(=O)c1ccc(N2C(=O)CS(=O)(=O)CC2=O)cc1	none
Cc1c(N=NC2=C(O)CC(C)(C)CC2=O)c(=O)n(-c2ccccc2)n1C	none
CCOC(=O)C1=C(C)N(c2ccc(Br)cc2)C(=O)C1	Dicer inh 3.8
COC(=O)[C@H]1OC(O)[C@H](O)[C@@H](O)[C@H]1O (stereo not given in full)	Dicer inh 5.8
Cc1ccc2nc3sc(C(=O)O)cc3cc2c1	none
Cc1ccc(OCC2NCCS2)cc1[N+](=O)[O-] (stereo not given)	none
O=S(=O)(Nc1cccnc1Oc1ccc(Cl)cc1)c1ccc(Cl)cc1	none
O=S(=O)(Cc1ccccc1F)c1cccs1	none
Cc1ccc2nc(C)c3c(c2c1)SCC3	none
Cc1nnsc1-c1n[nH]c(C)c1C(=O)NN	none
COc1ccc(-c2nc(-c3cc4ccc(C)cc4[nH]c3=O)no2)cc1	none
O=C(CO/N=C/c1c(Cl)cccc1Cl)NNC(=O)c1cccc(Cl)c1	none
COc1cc(N)c(Cl)cc1C(=O)OCCN1CCCCC1	none
c1ccc(-c2nsc(-n3ccc(-c4cccs4)n3)n2)cc1	none
Cc1onc(-c2ccccc2Cl)c1C(=O)N1CCOC(c2ccccc2)C1C (stereo not given)	none
COc1ccccc1NC(=O)CSc1cc(C(F)(F)F)cc(C(F)(F)F)c1	none
CCOC(=O)c1sc2nc[nH]c(=O)c2c1C	Dicer inh 4.2
Nc1nc(-c2ccc(-n3cccc3)cc2)cc(C(F)(F)F)n1	none
CN(C(=O)c1ccc(C(C)(C)C)cc1)C(=O)N(C)C(=O)c1ccc(C(C)(C)C)cc1	none
CCn1c(/C=C/c2c[nH]c3ccccc23)nc2ccccc2c1=O	Dicer inh 3.01
O=c1cc(O)nc(SCc2c(Cl)cccc2Cl)[nH]1	none
N#Cc1cn(-c2ccccc2Cl)c(=O)n(Cc2ccc(Cl)cc2)c1=O	none
CCOC(=O)C1CCN(C(=O)Nc2ccc(F)cc2F)CC1	none
NC(=S)Nc1csc(C(F)(F)F)c1-c1ccccc1	Dicer inh 3.3
Cc1ccc(N2C(=O)c3oc4ccccc4c(=O)c3C2c2cccc(O)c2)nc1 (stereo not given)	none
COc1ccc(C2CC(=O)C3=C(C2)Nc2ccccc2NC3c2ccccc2OC(C)C)cc1 (stereo not given)	none
CS(=O)(=O)c1sc(C#N)c2c1C(=O)CCC2	none
O=C(O)c1cc(-c2cccnc2)nc2ccccc12	none
Cc1c(C)c(C)c(CSCC(=O)NNC(=S)NC2CC3C=CC2C3)c(C)c1C (stereo not given)	none
CC(=O)N1N=C(c2c(-c3ccccc3)c3cc(Cl)ccc3[nH]c2=O)CC1c1ccco1 (stereo not given)	none
CCOc1cc(C2C(C(=O)OC3CCCCC3)=C(C)NC3=C2C(=O)CC(C)(C)C3)ccc1OC(C)=O (stereo not given)	Dicer inh 5.4
Cc1ccc(-c2nc3sc(C)c(C)c3c(=O)o2)cc1	none
Cc1ccc(N2C(=O)c3oc4ccccc4c(=O)c3C2c2ccc(O)cc2)nc1 (stereo not given)	Dicer inh 4.4
Cc1noc2ncnc(SCc3ccc(Cl)cc3)c12	none
O=C(Cn1c(NCCO)nc2ccccc21)c1ccco1	none
C=CCSc1nc(C(OC)OC)c(C(=O)OC)cc1C#N	none
Nc1nc(-c2cccnc2)nn1C(=O)Cc1ccccc1	Dicer inh 8.2
Cc1ccccc1CSc1nnc(-c2ccccc2Cl)o1	none
CC(=O)Nc1nc2ccccc2n1CCN(C)C	none
Oc1c(Cl)cc(Cl)c2cccnc12	Dicer inh 3.1
CCn1c(SCC(=O)c2c(C)[nH]c3ccccc23)nnc1-c1ccco1	none
CC1=C(C(=O)Nc2cc(C)ccn2)C(c2ccsc2)C2=C(CC(C)(C)CC2=O)N1 (stereo not given)	none
CCn1c(NCc2ccc(N(C)C)cc2)nc2ccccc21	none
O=c1oc2c(-c3ccccc3Cl)cc(O)cc2s1	Dicer inh 3.6
Fc1cccc(CN2CCN(Cc3ccc4ccccc4c3)CC2)c1	none
O=C1c2cccc3c(Sc4ccccc4)ccc(c23)C(=O)N1CCc1ccccn1	none

High-throughput results as filed in PubChem BioAssay.
